In PubChem BioAssay (NCI):
Compounds without any hit were thinned out: in the full panel of roughly 83,000, 20% have a hit.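 Note: values are percent growth. 100 is the growth of untreated cells, values between 100 and 0 indicate rising inhibition; between -100 and 0 indicates cell death.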 Unmarked numbers belong to inactive results. The source made the active and inactive calls. How the source made its calls: active means growth percent below 10; inactive means the rest.

Test system: HL-60(TB) leukemia
Test: NCI-60 one-dose screen, 48 h (100 = growth as untreated, 0 = no growth, -100 = all killed)
Conditions: 10 µM unless noted

| SMILES | growth |
| --- | --- |
| Cc1sc2c(c1C)c(=O)nc1c(-c3nc(-c4ccccc4)cs3)n[nH]n12 | 94.1% |
| Cc1ccc(N=Nc2ccccc2)cc1 | 85.8% |
| Cn1cc(-c2ncnc3ccc(-c4cnc(Cl)c(NS(C)(=O)=O)c4)cc23)c2ccccc21 | 17.9% |
| COc1ccc(-c2cc(Cc3cccs3)c(=O)n(Cn3cncn3)n2)cc1 | 107% |
| O=C(Nc1ccc(Cl)cc1)c1cc(NCc2cc(O)ccc2O)ccc1O | 0.347% (active) |
| O=C(OCc1ccc2c(Cl)cc(Cl)c(O)c2n1)N1CCN(C(=O)c2cc3ccccc3[nH]2)CC1 | 31% |
| NC(=O)c1c(NC(=O)c2ccc3c(c2)OCO3)sc2c1CCC(=O)C2 | -58.3% (active) |
| NS(=O)(=O)Oc1ccc(-c2ccc3sccc3c2)cc1 | 99.7% |
| CC(=O)Nc1ccc(S(=O)(=O)c2ccnc3cc(Cl)ccc23)cc1 | 87% |
| CCCCCCCCCCCCCCCCCCNC(=O)[C@H]1CSC(c2ccc(OC)cc2O)N1 (some centres not stated) | 34.4% |
| CCCCOc1nc2c(C)cccc2cc1-c1cc(-c2ccc(Cl)cc2)nc(-c2ccc(Cl)cc2)c1 | 98.8% |
| CCCCN1CCN(c2ccc3nc(-c4ccc5nc(-c6ccc(OCC)c(OCC)c6)[nH]c5c4)[nH]c3c2)CC1 | 3.99% (active) |
| Fc1cc2[nH]ncc2c2c3c(c(-c4cn[nH]c4C(F)(F)F)nc12)C1CCC3C1 (configuration not stated) | 1.63% (active) |
| O=C1C(Cl)=C(NCCN2CCOCC2)C(=O)c2ncccc21 | -45.5% (active) |
| COc1cc2c(cc1OC)C(=O)/C(=C/c1cccc(OCC(=O)c3ccccc3)c1)C2 | 89.8% |
| Cc1cc(C(=O)Nc2cc(Oc3ccc4nc(NC(=O)C5CC5)cn4n3)ccc2C)n(C)n1 | 7.21% (active) |

| SMILES | growth |
| --- | --- |
| Cn1ccc2c3c(ccc21)CC3=O | 113% |
| COC1CC(C)C(OC)c2cc(O)cc(c2O)NC(=O)/C(C)=C/C=C\C(C)C(OC(N)=O)/C(C)=C\C(C)C1OC (configuration not stated) | -51.6% (active) |
| N=c1ccn2c(n1)O[C@@H]1[C@@H](O)[C@H](CO)O[C@@H]12 | 84% |
| C=CC(=O)N[C@@H](Cc1ccc(-c2cc(Cl)cc(Cl)c2)cc1)[C@@H](O)[C@H](O)C(=O)O | 95.9% |
| [2H]C([2H])([2H])Oc1cccc(/C=C/C(=O)/C=C(/C=C/c2cccc(OC([2H])([2H])[2H])c2OC([2H])([2H])[2H])OB(F)F)c1OC([2H])([2H])[2H] | 60% |
| Cc1nc(Cl)c2c(n1)N(C)c1ccc(Cl)cc1C(C)C2 (configuration not stated) | 72.2% |
| COc1cc(OC)cc(-c2n/c(=C\c3c(O)[nH]c4ccc(Cl)cc34)cc3c2=Nc2ccccc2-3)c1 | 90.2% |
| CN(Cc1ccccc1)c1nc(Cl)c(C2CC(c3ccc(Cl)cc3)=NN2c2cc(Cl)cc(Cl)c2)s1 (configuration not stated) | 102% |
| CCSC1=NC2C(N(CC)C(=O)N2CC)N1/N=C/C=C/c1ccccc1[N+](=O)[O-] (configuration not stated) | -49.4% (active) |
| COc1ccc(SC2c3ccc(C)cc3Oc3nc(N)c(C#N)c(N)c32)cc1 (configuration not stated) | -53.4% (active) |
| CCCCCn1sc(=O)n(Cc2ccc(CNC(=O)OCc3ccc4c(Cl)cc(Cl)c(O)c4n3)cc2)c1=O | 63.5% |
| Cc1ccc2[nH]c(=O)c3c(c2c1)OC(N)=C(C#N)C31C(=O)c2cccc3cccc1c23 (configuration not stated) | 98.6% |
| COc1ccc(CN2c3ccccc3Sc3ccccc32)c(F)c1 | -27% (active) |
| COc1cc(CNS(=O)(=O)c2ccc(C)cc2)ccc1OCc1cn(-c2ccc(F)cc2)nn1 | 114% |
| c1ccc2c[n+](Cc3ccc4ccccc4n3)ccc2c1 | 74.3% |
| COC(=O)C(C(=O)OC)C(Br)C(Br)C(Br)c1ccccc1 (configuration not stated) | 20.9% |
